HT1080-NT tox – kills 2HG-producing HT-1080-NT fibrosarcoma cells. AID 686970. 1.6% of 360,000 active. HT-1080-NT fibrosarcoma viability, CellTiter-Glo ATP luminescence, 48 h. Potency, µM (series often up to 46.1 µM), for inactives: at the highest dose activity, negative = less viability, most hits filed as cytotoxic;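 further: NT is the 2HG producing partner of a matched IDH1 knockdown line; 0% = DMSO-treated cells and -100% = media-only wells without cells; nearly all actives have a fitted effect of over 55% in size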
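HT-1080-NT; 750 cells/well; 5% FBS RPMI; 48 h compound, 37 degrees C; CellTiter-Glo luminescence; curve fitting and curve-class assignment.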
MCF10A rerep – inducers of DNA re-replication in MCF 10A breast cells; Potency, µM (top dose mostly 46.1 µM), inactives show at the highest dose activity, positive = re-replication, hits mostly activators; AID 624296; MCF 10A DNA re-replication, Hoechst nuclear intensity, 48 h; 2.9% of 350,000 active; further: % of control where 0% means no effect; nearly all actives have a fitted effect of over 50% in size
SW480 rerep – inducers of DNA re-replication in SW480 colon cancer cells; SW480 DNA re-replication, Hoechst DNA content imaging, 48 h; Potency, µM (top dose mostly 46.1 µM), for the others: at the highest dose re-replication activation, hits mostly activators; 1.8% of 340,000 active; further: % of control where 0% means no effect; nearly all actives have a fitted effect of over 55% in size
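250 cells/well; 23 nL cpd via pin tool; 48 hr, 37 C, 5% CO2; Hoechst 40 min; imager read of total nuclear intensity, ex 405/em 500-530 nm.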
KB-3-1 tox – kills parental KB-3-1 adenocarcinoma cells; Potency, µM (titrated, usually from 46.1 µM), most hits filed as cytotoxic; 1.4% of 400,000 active; AID 1347075; KB-3-1 viability, CellTiter-Glo ATP luminescence, 72 h; further: on the % scale 0 is the no-effect control and ±100 the full control effect; nearly all actives have a fitted effect of over 60% in size
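KB-3-1 parental drug-naive adenocarcinoma cells in DMEM/10% FBS, incubated 72 h at 37 C with pin-transferred compounds across a concentration series. Viability by CellTiter-Glo luminescence; concentration-response curves fitted after normalization.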
HT1080 IDH1KD tx – HT-1080 IDH1 knockdown cell toxicity (counter line); 2% of 360,000 active; Potency, µM (doses to about 46.1 µM), without a hit: top-dose activity, negative = toxicity, most hits filed as cytotoxic; HT-1080 IDH1 knockdown viability, ATP luminescence, 48 h;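 further: 0% = DMSO wells and -100% = cell-free medium wells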
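Assay cells: HT-1080 with IDH1 knockdown, 750 per well, RPMI/5% FBS. Exposure: 48 h at 37 °C following 2 h pre-incubation. Read: CellTiter-Glo luminescence; fitted concentration-response, curve class assigned.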
KB-V1 cytotox – KB-V1 MDR subline cytotoxicity. KB-V1 MDR cells viability, CellTiter-Glo, 72 h. Potency, µM (highest dose often 46.1 µM), usual class: cytotoxic. 3.4% of 400,000 active. AID 1347076; further: on the % scale 0 is the no-effect control and ±100 the full control effect; nearly all actives have a fitted effect of over 60% in size
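KB-V1, DMEM (no phenol red) + 10% FBS; cpd pin-transferred, titration series; 72 h, 37 degrees C; CellTiter-Glo, luminescence. Data normalized, curve-fit.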
Active calls of the source: *; i = inactive; ? = inconclusive; · = no result given. In the library only some 8% were active in any assay of this set; here they are far more common. The call rests on the fitted dose curve; in most records, active means well fitted curve in the direction sought with a large enough effect; inconclusive means small, poorly fitted or top-dose-only effect, or another doubt; inactive means no such curve, though single readings can be large; an effect the other way counts as inactive or inconclusive. Potency means the concentration at half of the fitted maximal effect.

SMILES	HT1080-NT tox	MCF10A rerep	SW480 rerep	KB-3-1 tox	HT1080 IDH1KD tx	KB-V1 cytotox
CC(=O)c1cccc(NC(=O)C2CCCN(c3nnc(-n4cccc4)s3)C2)c1 (stereo not given)	·	·	·	i	·	i
O=C(OC(c1ccccc1)c1nccc2ccccc12)c1cc([N+](=O)[O-])cc([N+](=O)[O-])c1 (stereo not given)	-10%	?	?	i	-14%	8.2µM*
Cc1nn(C)c(C)c1CN(Cc1nc(-c2ccc(F)cc2F)oc1C)C1CC1	-2%	11%	5%	i	-16%	?
COc1ccc(N=C2S/C(=C\c3ccc(Cl)c([N+](=O)[O-])c3)C(=O)N2CCN(C)C)cc1	?	?	-6%	i	21µM*	i
CCN(Cc1ccccc1)C(=O)C1CCN(Cc2sccc2C)CC1	5%	-2%	29µM*	i	9%	?
CCN(CC)S(=O)(=O)c1cnccc1N1CCN(c2cccc(Cl)c2)CC1	-10%	?	-39%	10µM*	-20%	i
CC(C)CC1C(=O)N(Cc2cn(CCC3OCCO3)nn2)CCS(=O)(=O)N1Cc1ccc(-c2ccccc2)cc1 (stereo not given)	?	·	·	?	-27%	15µM*
CSc1ccc(C2c3c(-c4ccccc4O)n[nH]c3C(=O)N2Cc2ccncc2)cc1 (stereo not given)	·	·	·	13µM*	·	i
Cc1ccc(NC(=O)c2c(C)nc3sc(C(=O)Nc4ccc(F)cc4)c(N)c3c2-c2ccc(C)o2)c(C)c1	·	·	·	i	·	i
Cc1ccc(-c2noc(C3CCCN(C(=O)c4c(F)cccc4F)C3)n2)cc1 (stereo not given)	-3%	?	1%	i	-29%	16µM*
COc1ccc(CC(=O)N2CCN(c3ccccn3)CC2)cc1OC	2%	-3%	13%	i	-10%	i
Cc1cc(-n2cnc3c(=O)[nH]cnc32)ccc1N	7%	3%	0%	i	13%	i
Oc1cccc(C(O)CNCc2ccc(OCc3ccc(Cl)cc3Cl)cc2)c1 (stereo not given)	23µM*	15µM*	?	i	16µM*	?
Cc1ccc(C)c(-n2c(-c3ccc(Br)cc3)csc2=NC(=O)c2ccccc2F)c1	20%	17%	4%	12µM*	9%	?
CC1(C)Nc2cccc3c(N=Nc4ccc(N=Nc5ccccc5)c5ccccc45)ccc(c23)N1	·	·	·	i	·	?
O=C(Nc1sc2c(c1C(=O)NCc1cccnc1)CCCC2)c1cc(=O)c2ccccc2o1	·	·	·	i	·	i
O=C(O)c1ccc(NC2=C/C(=N/S(=O)(=O)c3ccccc3)c3ccccc3C2=O)cc1	4.1µM*	?	3.3µM*	18µM*	5.8µM*	?
CCc1ccccc1NNC(=O)c1snnc1C	12µM*	?	12µM*	i	?	i
CCC(C)n1c(SCc2ccccc2)nc2ccsc2c1=O (stereo not given)	-4%	?	107%	?	1%	10µM*
CCOC(=O)Cc1ccc(NC(=O)N2CCC(CN3CCC(C)CC3)CC2)cc1	·	·	·	i	·	i
COc1ccc(C(=O)NC(=S)Nc2cccc(Cl)c2N2CCOCC2)cc1[N+](=O)[O-]	7%	-4%	7.3µM*	i	-6%	i
COc1ccc(CNS(=O)(=O)CCNC(=O)c2cccc(OC)c2)cc1	5%	3%	-3%	i	3%	16µM*
C=C(C)C(O)CC/C(C)=C/Cc1c(O)ccc(C(=O)/C=C/c2ccc(O)cc2)c1O (stereo not given)	1%	21µM*	?	i	1%	i
Cc1ccc2c(CC(=O)Nc3cccc(C(F)(F)F)c3)coc2c1	·	·	·	i	·	i
CN(C)C(=O)CNc1ccn2nc(-c3cccc(OCCN4CCOCC4)c3)cc2n1	-1%	·	·	i	14%	i
CN(C)c1ccc(/C=C2\C=Cc3ccccc32)c(F)c1	·	·	·	i	·	i
CCOc1ccc(NC(=O)CN(C)C(=O)c2ccccc2OCc2cccc(C)c2)cc1OCC	-12%	?	?	i	?	2.9µM*
